Experimental findings from PubChem BioAssay (NCATS) are described below.

The structures appear in SMILES notation. Results filed as inconclusive are left out. A call without a number means that no potency is given here. The source made the active and inactive calls. Calls come from the whole dose curve; as a rule, active = well fitted inhibition curve with a large enough effect; inconclusive = small, poorly fitted or top-dose-only effect; inactive = flat fitted curve, though single readings scatter.
Potency is the fitted concentration of half-maximal effect.

The assay deals with CP291. Description: qHTS profiling for inhibitors of Plasmodium falciparum proliferation (AID 504749). Note: nearly all actives have a fitted effect of over 60% in size. Particulars: P. falciparum in erythrocytes, SYBR Green DNA, 72 h; series mostly up to 28.7 µM. The essentials: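 P. falciparum-infected erythrocytes (0.3% parasitemia, 2.5% hematocrit final) were exposed to compounds for 72 h at 37 C in 5% CO2, then lysed with SYBR Green buffer overnight at room temperature; parasite DNA fluorescence was normalized to artemisinin and DMSO controls.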
In the case of `C=C(C)C1CC=C(C)CC1` (centres undefined), the Potency entry was “inactive”. As for `F[Si-2](F)(F)(F)(F)F`, the entry is “inactive”.

On to `CC1=CC(=O)NS(=O)(=O)O1`, for which the Potency result was “inactive”. As for `O=C(O)c1ccc(OCCn2ccnc2)cc1`, the entry is “inactive”. The entry for `CO` is “inactive”; for `C[C@H](CCC(=O)O)[C@H]1CC[C@H]2[C@@H]3CC[C@@H]4C[C@H](O)CC[C@]4(C)[C@H]3C[C@H](O)[C@]12C` it is “inactive”. For `CC1=CC(=C(c2ccc(N)cc2)c2ccc(N)cc2)C=CC1=N`, the Potency was 3.01 µM (active). As for `O=C(/C=C/c1cccc(F)c1)NC1CC1`, the entry is “inactive”; as for `CC(CC=O)CCCC(C)(C)O` (centres undefined), “inactive”. In the case of `CC(C)O`, the Potency entry is “inactive”. The entry for `CCCc1ccc(C(=O)O)cc1` is “inactive”; for `O=C(O)Cc1cc(I)c(Oc2ccc(O)c(I)c2)c(I)c1` it is “inactive”.

Take `NCC[C@H](O)C(=O)N[C@@H]1C[C@H](N)[C@@H](O[C@H]2O[C@H](CN)CC[C@H]2N)[C@H](O)[C@H]1O[C@H]1O[C@H](CO)[C@@H](O)[C@H](N)[C@H]1O`: the Potency entry was “inactive”.

For `NC(=O)[C@@H]1CCCN1C(=O)[C@H](Cc1cnc[nH]1)NC(=O)[C@@H]1CCC(=O)N1`, the Potency result was “inactive”.

`OC[C@H]1O[C@@](CO)(O[C@H]2O[C@H](CO)[C@@H](O)[C@H](O)[C@H]2O)[C@@H](O)[C@@H]1O`: the Potency entry is “inactive”. `Cc1c(Cl)cccc1Nc1ncccc1C(=O)O`: the Potency entry was “inactive”. As to `CC(/C=C/C=C(\C)C(=O)O[C@@H]1O[C@H](CO[C@@H]2O[C@H](CO)[C@@H](O)[C@H](O)[C@H]2O)[C@@H](O)[C@H](O)[C@H]1O)=C\C=C\C=C(C)\C=C\C=C(/C)C(=O)O[C@@H]1O[C@H](CO[C@@H]2O[C@H](CO)[C@@H](O)[C@H](O)[C@H]2O)[C@@H](O)[C@H](O)[C@H]1O`, the Potency entry is “inactive”. As to `CC(C)[C@@H](N)C(=O)O`, the Potency result is “inactive”. As for `O=C(NCCNCC(O)COc1ccc(O)cc1)N1CCOCC1` (centres undefined), the entry is “inactive”; as for `O=S(=O)(O)CC(S)CS` (centres undefined), “inactive”; as for `NCCN`, “inactive”. As for `O=S(=O)(O)CCCS(=O)(=O)O`, the Potency result is “inactive”. As for `O=C(Nc1ccc(O)cc1)c1ccccc1O`, the entry is “inactive”. In the case of `CCOC(=O)c1cc(-c2ccccc2)nc2ccc(C)cc12`, the Potency entry is “inactive”.

For the molecule `C=CC(C)(O)CC/C=C(\C)CCC=C(C)C` (centres undefined), the Potency entry was “inactive”.

With `O=C(O)COc1ccccc1/C=N/NC(=O)c1ccncc1`, the Potency result is “inactive”. As for `OC[C@H]1O[C@@H]2O[C@H]3[C@H](O)[C@@H](O)[C@@H](O[C@H]4[C@H](O)[C@@H](O)[C@@H](O[C@H]5[C@H](O)[C@@H](O)[C@@H](O[C@H]6[C@H](O)[C@@H](O)[C@@H](O[C@H]7[C@H](O)[C@@H](O)[C@@H](O[C@H]1[C@H](O)[C@H]2O)O[C@@H]7CO)O[C@@H]6CO)O[C@@H]5CO)O[C@@H]4CO)O[C@@H]3CO`, the Potency result is “inactive”. Regarding `CN=C1C=CC(=C(c2ccc(N(C)C)cc2)c2ccc(N(C)C)cc2)C=C1`, the Potency is 1.07 µM (active). With `CN(Cc1ccccc1)Cc1ccccc1`, the Potency result is “inactive”. The entry for `O=C1NCCN1c1ncc([N+](=O)[O-])s1` is “inactive”. The entry for `CC(=O)Oc1cc(C(F)(F)F)ccc1C(=O)O` is “inactive”; for `O=[N+]([O-])c1c(Cl)cccc1-c1c[nH]cc1Cl` it is “inactive”. As for `CC(=O)Nc1c(I)c(C(=O)O)c(I)c(N(C)C(C)=O)c1I`, the entry is “inactive”. With `O=C1N=C2SCCN2C(=O)C1Cc1ccc(Cl)cc1` (centres undefined), the Potency entry was “inactive”. As for `O=C(O)Cc1nn(Cc2ccc(Br)cc2F)c(=O)c2ccccc12`, the entry is “inactive”; as for `CCC(C(=O)NC(N)=O)c1ccccc1` (centres undefined), “inactive”. For `CC(CCc1ccc(O)cc1)NCC(O)c1ccc(O)cc1` (centres undefined), the Potency result was “inactive”. The entry for `CC/C=C\C/C=C\C/C=C\C/C=C\C/C=C\CCCC(=O)O` is “inactive”; for `CC1(C)S[C@@H]2[C@H](NC(=O)C3(N)CCCCC3)C(=O)N2[C@H]1C(=O)O` it is “inactive”.
